# Measurements as given in PubChem BioAssay AID2322 (Broad Institute, 2010).
# Out of some 27,000 compounds screened, about 120 (0.44%) were called active. No stated cut-off is given here; in the data, active means inhibition above about 20%; inconclusive means no clear call, values can overlap the other calls; inactive means below that. The sample as a whole holds a higher share of actives than the screen did.
# Molecular target: Serine/threonine-protein kinase 33 (Homo sapiens) (UniProt Q9BYT3)
# Sequence (Q9BYT3 whole entry, looked up): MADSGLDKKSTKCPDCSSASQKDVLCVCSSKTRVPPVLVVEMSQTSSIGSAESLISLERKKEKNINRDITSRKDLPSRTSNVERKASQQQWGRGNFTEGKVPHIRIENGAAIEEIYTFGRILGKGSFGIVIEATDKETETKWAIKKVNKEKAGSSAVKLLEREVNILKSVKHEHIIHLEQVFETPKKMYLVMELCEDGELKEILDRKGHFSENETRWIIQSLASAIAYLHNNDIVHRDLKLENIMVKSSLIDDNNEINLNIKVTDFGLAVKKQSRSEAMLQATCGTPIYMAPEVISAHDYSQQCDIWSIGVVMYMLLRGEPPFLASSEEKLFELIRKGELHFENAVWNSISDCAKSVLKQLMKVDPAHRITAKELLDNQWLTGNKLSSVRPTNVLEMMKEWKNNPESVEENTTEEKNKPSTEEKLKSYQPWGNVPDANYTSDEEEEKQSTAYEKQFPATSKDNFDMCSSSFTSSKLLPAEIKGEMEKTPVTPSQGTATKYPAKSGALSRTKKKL
# Assay: STK33 kinase inhibitors, primary screen, biochemical, luminescence, ADP-Glo, MBP substrate (AID 2322)
# Settings: at 12.5 µM, active compounds read high
row,Compound,inhibition
1,CCOc1ccccc1NC(=O)C1C(C(=O)O)C2C=CC1C21CC1 (stereo not drawn),-4.9% (inactive)
2,C[C@@H]1CN([C@H](C)CO)C(=O)Cc2cc(NC(=O)CCCN(C)C)ccc2O[C@H]1CN(C)S(=O)(=O)c1cccs1,-0.927% (inactive)
3,CN(CC(=O)Nc1ccc(Br)cc1)S(=O)(=O)c1ccc2ccccc2c1,-0.268% (inactive)
4,C=CCN1C(=O)[C@]2(O[C@H](CCn3cc(CCO)nn3)[C@@H]([Si](C)(C)c3ccc(OC)cc3)[C@@H]2C)c2cc(N3CCOC3=O)ccc21,-0.0517% (inactive)
5,CCc1cc(C(=O)OC)c(NC(=O)CC2Sc3ccc(C(F)(F)F)cc3NC2=O)s1 (stereo not drawn),26.1% (active)
6,COc1ccc(C)cc1S(=O)(=O)N1CCCC(C(=O)Nc2ccccc2C(F)(F)F)C1 (stereo not drawn),1.43% (inactive)
7,CC1(C)CC[C@]2(C(=O)O)CC[C@]3(C)C(=CCC4[C@@]5(C)CC[C@H](OC6O[C@H](CO)[C@@H](O)[C@H](O[C@@H]7O[C@H](CO)[C@@H](O)[C@H](O)[C@H]7O)[C@H]6O)C(C)(C)C5CC[C@]43C)[C@@H]2C1 (stereo partly drawn),-3.3% (inactive)
8,Cc1ccc(-c2nnc(Nc3ccc(C(=O)N(C)C)cc3)c3ccccc23)cc1S(N)(=O)=O,1.54% (inactive)
9,Cc1ccc(-n2c(SCC(=O)Nc3cccc(C)c3C)nc3ccccc3c2=O)cc1,-0.698% (inactive)
10,O=C(CCn1nc(-c2ccccc2)c2ccccc2c1=O)Nc1cccc(Br)c1,8.57% (inactive)
11,CCc1c(O)nc(SCC(=O)Nc2ccc(OC)cc2)n(-c2ccccc2C)c1=O,-1.3% (inactive)
12,COC(=O)c1ccc(NC(=O)CSc2nc(-c3ccccc3)c(-c3ccccc3)[nH]2)cc1,0.633% (inactive)
13,Cc1nnc2sc(-c3cccc(NC(=O)C(C)Oc4ccc(Cl)cc4Cl)c3)nn12 (stereo not drawn),1.75% (inactive)
14,O=C(NCCN1CCOCC1)C(=O)NCC1COc2ccccc2O1 (stereo not drawn),2.08% (inactive)
15,C[C@H](CO)N1C[C@H](C)[C@H](CN(C)S(=O)(=O)c2ccccc2)Oc2ccc(NC(=O)Cn3cnnn3)cc2C1=O,1.24% (inactive)
16,CN(CC(=O)Nc1ccc(F)cc1)S(=O)(=O)c1ccccc1,-1.62% (inactive)
17,Cc1nnc(SCC(=O)Nc2cc(C(F)(F)F)ccc2Cl)s1,3.42% (inactive)
18,CC(=O)c1cccc(N(CC(=O)Nc2ccccc2C(F)(F)F)S(C)(=O)=O)c1,0.774% (inactive)
19,COc1cc(-c2nc3ccccc3s2)ccc1OCC(=O)Nc1ccc(C)cc1,1.24% (inactive)
20,Cc1ccc(NC(=O)CSc2ncnc3sc(C)c(C)c23)cc1,5.19% (inactive)
21,Cc1ccc(-c2nc3cc(NC(=O)COc4ccc([N+](=O)[O-])cc4)ccc3o2)cc1C,0.362% (inactive)
22,CCc1cc(C(=O)OC)c(NC(=S)Nc2ccc(OC)cc2[N+](=O)[O-])s1,2.32% (inactive)
23,CCCn1c2ccccc2c2nnc(SCC(=O)Nc3cccc4ccccc34)nc21,0.6% (inactive)
24,COc1ccccc1NC(=O)c1c(NC(=O)c2cccnc2)sc(C)c1C,4.55% (inactive)
25,Cc1ccc(-n2c(SCC(=O)Nc3ccc(F)c(F)c3)nnc2-c2cnccn2)cc1,-2.72% (inactive)
26,COC(=O)c1c(NC(=S)Nc2ccc(OC)cc2[N+](=O)[O-])sc2c1CCC(C)C2 (stereo not drawn),-1.18% (inactive)
27,O=C(O)CCNS(=O)(=O)c1ccc2c(c1)OCCO2,1.73% (inactive)
28,O=C(CSc1nnc(-c2ccccc2Cl)n1-c1ccccc1)Nc1ccc([N+](=O)[O-])cc1,1.7% (inactive)
